Unmarked numbers belong to inactive results. Inconclusive results are not listed. This is one part of the list. A call without a number means that no potency is given here. Calls of active or inactive are those of the source. Unless noted, the call rests on the fitted dose curve; in most records, active means well fitted curve in the direction sought with a large enough effect; inconclusive means small, poorly fitted or top-dose-only effect, or another doubt; inactive means no such curve, though single readings can be large; an effect the other way counts as inactive or inconclusive.
Legend:
[1] = Cell Viability - Jurkat (AID 426;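 active means dose-dependent loss of cell ATP signal giving a full or clear fitted curve, ranked by lower potency value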; further: potency means the concentration at half of the fitted maximal effect); details: qHTS
In short: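 Jurkat (clone E6-1, human T-cell leukemia) cells, 5000/well in complete medium, were exposed to compound for 40 hr at 37 °C. Viability was read as intracellular ATP by CellTiter-Glo luminescence; AC50 came from Hill fits of concentration-response data.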

[2] = molecular target: Cytochrome P450 3A4 (Homo sapiens) (UniProt P08684); experiment: qHTS Assay for Activators of Cytochrome P450 3A4 (AID 885); details: recombinant CYP3A4, Luciferin-PPXE luminescence, 60 min; series mostly up to 57.1 µM; further: nearly all actives have a fitted effect of over 65% in size
Cytochrome P450 3A4 (Homo sapiens), sequence (P08684 whole entry, looked up): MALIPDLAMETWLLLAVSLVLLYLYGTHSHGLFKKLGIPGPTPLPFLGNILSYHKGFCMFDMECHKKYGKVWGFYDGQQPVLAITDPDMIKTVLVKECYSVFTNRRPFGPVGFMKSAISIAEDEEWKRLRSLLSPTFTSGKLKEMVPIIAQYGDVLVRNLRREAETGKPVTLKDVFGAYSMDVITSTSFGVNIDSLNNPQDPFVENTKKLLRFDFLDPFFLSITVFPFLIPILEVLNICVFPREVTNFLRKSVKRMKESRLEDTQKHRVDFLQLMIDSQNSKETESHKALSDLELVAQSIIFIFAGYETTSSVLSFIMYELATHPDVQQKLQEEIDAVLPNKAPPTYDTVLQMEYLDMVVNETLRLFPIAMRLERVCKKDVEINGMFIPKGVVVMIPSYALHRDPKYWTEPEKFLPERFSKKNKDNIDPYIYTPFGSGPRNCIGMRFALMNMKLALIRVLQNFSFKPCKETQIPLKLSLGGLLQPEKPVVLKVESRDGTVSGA
In short: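 Signal was normalized against complete inhibition by 57 uM ketoconazole. The reaction used 20nM CYP3A4 with 25uM Luciferin-PPXE, 10-min compound preincubation and a 60-min NADPH-supported step at RT.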

[3] = molecular target: Peroxisome proliferator-activated receptor delta (Homo sapiens) (UniProt Q03181); experiment: qHTS assay for small molecule antagonists of peroxisome proliferator-activated receptor delta signaling (AID 588535; active means well fitted inhibition curve with a large enough effect in the signal ratio, with a control signal flat, not every such curve was filed as active; the % refers to the signal ratio); details: HEK293T PPARd-UAS-bla, beta-lactamase FRET ratio, 18 h; series mostly up to 76.7 µM
Peroxisome proliferator-activated receptor delta (Homo sapiens), sequence (Q03181 whole entry, looked up): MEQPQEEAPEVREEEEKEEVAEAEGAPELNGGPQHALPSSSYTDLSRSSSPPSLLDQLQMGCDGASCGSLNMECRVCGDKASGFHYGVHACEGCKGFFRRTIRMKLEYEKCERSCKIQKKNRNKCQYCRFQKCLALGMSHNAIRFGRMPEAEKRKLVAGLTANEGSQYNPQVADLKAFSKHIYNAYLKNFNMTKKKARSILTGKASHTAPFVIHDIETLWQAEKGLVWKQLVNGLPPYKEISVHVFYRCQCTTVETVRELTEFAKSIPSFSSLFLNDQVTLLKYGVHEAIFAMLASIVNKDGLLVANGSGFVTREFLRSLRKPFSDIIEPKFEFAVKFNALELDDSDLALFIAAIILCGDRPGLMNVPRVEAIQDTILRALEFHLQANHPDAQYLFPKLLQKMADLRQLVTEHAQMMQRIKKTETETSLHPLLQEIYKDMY
In short: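 Cell-based beta-lactamase assay in antagonist mode: 4000 HEK293T PPAR-delta-UAS-bla cells per well, 5 hr preincubation then 18 hr compound incubation at 37 C. IC50 obtained by Hill equation fitting.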

[4] = qHTS assay to identify small molecules that stimulate interleukin-8 (IL-8) secretion (AID 651758; active means well fitted activation curve with a large enough effect in the signal ratio; the % refers to the signal ratio); details: HTRF ratio (665/615); series mostly up to 92.2 µM
In short: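 Secreted IL-8 measured by TR-FRET sandwich (cryptate and XL665 antibodies) from THP-1 cells exposed to compound overnight (16 hrs, 37 C).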

[5] = molecular target: Androgen receptor (Homo sapiens) (UniProt P10275); experiment: qHTS assay for small molecule agonists of androgen receptor signaling (AID 588515; active means well fitted curve in the direction sought with a large enough effect in the signal ratio, with a control signal flat; the % refers to the signal ratio); details: AR-UAS-bla HEK293, beta-lactamase ratio, agonist 16 h; active compounds read high
Androgen receptor (Homo sapiens), sequence (P10275 whole entry, looked up): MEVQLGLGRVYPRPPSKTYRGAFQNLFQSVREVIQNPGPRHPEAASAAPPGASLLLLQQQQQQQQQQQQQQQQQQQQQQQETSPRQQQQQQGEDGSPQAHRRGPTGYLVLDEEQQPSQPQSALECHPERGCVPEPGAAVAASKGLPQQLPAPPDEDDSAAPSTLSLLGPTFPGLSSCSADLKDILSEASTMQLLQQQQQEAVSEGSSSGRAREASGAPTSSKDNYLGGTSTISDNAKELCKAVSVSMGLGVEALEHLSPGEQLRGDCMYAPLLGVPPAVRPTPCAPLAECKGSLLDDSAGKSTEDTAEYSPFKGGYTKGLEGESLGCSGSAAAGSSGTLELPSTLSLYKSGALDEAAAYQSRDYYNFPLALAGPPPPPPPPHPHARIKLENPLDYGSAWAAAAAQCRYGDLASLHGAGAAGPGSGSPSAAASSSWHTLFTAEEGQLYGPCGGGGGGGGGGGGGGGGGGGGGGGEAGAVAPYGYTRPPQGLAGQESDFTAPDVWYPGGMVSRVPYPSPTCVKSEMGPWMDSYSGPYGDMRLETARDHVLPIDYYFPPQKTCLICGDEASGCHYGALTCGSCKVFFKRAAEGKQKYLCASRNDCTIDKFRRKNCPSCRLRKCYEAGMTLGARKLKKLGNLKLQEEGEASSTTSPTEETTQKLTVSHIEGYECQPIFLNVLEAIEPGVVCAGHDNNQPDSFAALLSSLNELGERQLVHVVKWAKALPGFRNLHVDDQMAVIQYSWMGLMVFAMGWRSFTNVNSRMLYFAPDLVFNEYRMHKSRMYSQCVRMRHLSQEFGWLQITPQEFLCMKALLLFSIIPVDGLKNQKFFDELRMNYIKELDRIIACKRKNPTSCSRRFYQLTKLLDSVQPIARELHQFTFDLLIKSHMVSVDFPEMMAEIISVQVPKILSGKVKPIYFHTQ
In short: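 EC50 and efficacy came from Hill fits of titrations (up to 92 uM) normalized to 30 nM R1881 as 100% and DMSO as 0%. Compound exposure was 16 h at 37 C on AR-UAS-bla HEK293 cells, with a 405/460/530 nm CCF4 fluorescence read.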

[6] = molecular target: Androgen receptor (Homo sapiens) (UniProt P10275); experiment: qHTS assay for small molecule antagonists of androgen receptor signaling (AID 588516; active means well fitted curve in the direction sought with a large enough effect in the signal ratio, with a control signal flat, not every such curve was filed as active; the % refers to the signal ratio); details: AR-UAS-bla HEK293, beta-lactamase ratio, antagonist mode, 16 h; series mostly up to 76.8 µM
In short: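 Compounds tested in titration against 10 nM R1881 in AR-responsive bla reporter HEK 293 cells; CCF4 fluorescence (460/530 nm) after 16 h exposure gave IC50 and efficacy.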

[7] = test system: HIV-1 nucleocapsid protein NCp7 (binding to TG oligonucleotide); experiment: HIV Nucleocapsid (AID 346; call rule not given here;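 further: potency means the concentration at half of the fitted maximal effect; potency is for inhibitors that block NC binding and lower polarization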); details: HIV-1 NC / fluorescein-TGTGTGTG probe, fluorescence polarization
In short: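 Inhibition of nucleocapsid binding to single-stranded 5'-TGTGTGTG probe (10 nM) was measured by fluorescence polarization after 1 hr at room temperature with 100 nM protein under high-salt, zinc-containing, reducing conditions.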

[8] = qHTS Assay for Inhibitors of Fructose-1,6-bisphosphate Aldolase from Giardia Lamblia: Giardia lamblia growth inhibition (AID 2785); details: Giardia lamblia trophozoite growth inhibition; series mostly up to 57.5 µM; further: nearly all actives have a fitted effect of over 70% in size
In short: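 Whole-parasite growth test: Giardia WB trophozoites in TYI-S-33 (pH 7.0), 100 per well, incubated 48 h at 37C with compound. ATP content was read by ATPlite luminescence.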

[9] = qHTS Assay for Inhibitors of Fructose-1,6-bisphosphate Aldolase from Giardia Lamblia: Mammalian cellular toxicity (AID 2786); details: mammalian cell viability counter-screen; series mostly up to 57.5 µM;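 further: compound exposure lasted 48 h before reading; nearly all actives have a fitted effect of over 60% in size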
In short: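 Mammalian cytotoxicity surrogate: Chinese hamster ovary cells exposed to compound for 48 h at 37 °C. Cellular ATP then measured with ATPlite reagent, 20 min incubation.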

[10] = molecular target: Fructose-bisphosphate aldolase (Giardia intestinalis (strain ATCC 50803 / WB clone C6)) (UniProt A8B2U2); experiment: qHTS Assay for Inhibitors of Fructose-1,6-bisphosphate Aldolase from Giardia Lamblia: Primary screen confirmation (AID 2787); details: purified Giardia aldolase enzyme activity; series mostly up to 57.5 µM;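 further: aldolase product measured through coupled diaphorase step turning resazurin into fluorescent resorufin; nearly all actives have a fitted effect of over 45% in size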
Fructose-bisphosphate aldolase (Giardia intestinalis (strain ATCC 50803 / WB clone C6)), sequence (A8B2U2 whole entry, looked up): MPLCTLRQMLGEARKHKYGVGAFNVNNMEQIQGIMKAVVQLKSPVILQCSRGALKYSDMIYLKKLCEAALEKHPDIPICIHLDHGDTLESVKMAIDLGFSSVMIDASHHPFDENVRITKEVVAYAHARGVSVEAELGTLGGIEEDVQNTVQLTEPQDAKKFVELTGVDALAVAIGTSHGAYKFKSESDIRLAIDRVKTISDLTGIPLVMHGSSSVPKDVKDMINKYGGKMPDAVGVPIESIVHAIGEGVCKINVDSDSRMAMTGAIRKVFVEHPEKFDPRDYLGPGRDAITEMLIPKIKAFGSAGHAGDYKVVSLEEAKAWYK
In short: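 Confirmation of primary hits by qHTS up to 57.5 uM final compound. Enzyme at 40 nM with 30 uM ZnCl2, 10 min RT pre-incubation, then substrate/coupling/resorufin-forming detection mix for 20 min before fluorescence read at 525/598 nm.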

[11] = molecular target: Fructose-bisphosphate aldolase A (Oryctolagus cuniculus) (UniProt P00883); experiment: qHTS Assay for Inhibitors of Fructose-1,6-bisphosphate Aldolase from Giardia Lamblia: Rabbit FBPA Selectivity (AID 2794); details: Rabbit muscle FBPA enzyme inhibition, selectivity counter-screen; series mostly up to 57.5 µM; further: nearly all actives have a fitted effect of over 60% in size
Fructose-bisphosphate aldolase A (Oryctolagus cuniculus), sequence (P00883 whole entry, looked up): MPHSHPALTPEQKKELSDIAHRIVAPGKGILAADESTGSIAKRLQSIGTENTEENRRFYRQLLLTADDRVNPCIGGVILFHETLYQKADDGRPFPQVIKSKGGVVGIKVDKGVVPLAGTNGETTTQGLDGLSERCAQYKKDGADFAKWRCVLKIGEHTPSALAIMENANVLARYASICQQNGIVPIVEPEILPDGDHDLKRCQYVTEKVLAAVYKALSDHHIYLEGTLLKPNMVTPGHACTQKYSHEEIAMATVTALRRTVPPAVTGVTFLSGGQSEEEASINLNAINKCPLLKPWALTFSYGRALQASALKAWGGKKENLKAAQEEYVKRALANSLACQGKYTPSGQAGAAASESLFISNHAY
In short: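 Glyceraldehyde-3-phosphate-coupled detection measures rabbit Class I aldolase turnover via AmpLite Red fluorescence. Compounds (final up to 57.5 uM) preincubated 10 min; signal read 20 min post-substrate at RT.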

[12] = qHTS Assay for Inhibitors of Fructose-1,6-bisphosphate Aldolase from Giardia Lamblia: Coupling assay counterscreen confirmation (AID 2795); details: GAPDH coupling enzyme counterscreen, biochemical; series mostly up to 57.5 µM; further: nearly all actives have a fitted effect of over 55% in size
In short: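 Concentration-response counterscreen (up to 57.5 uM final) of aldolase-screen hits against coupling enzymes only. Substrate, coupling system and AmpLite Red were added after a 10 min RT preincubation; fluorescence was taken 20 min later at 525/598 nm.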

SMILES: Nc1ccc(Oc2ccc(N)cc2)cc1
- Potency [1]: > 92 µM
- Potency [2]: inactive
- outcome [3]: inactive
- Potency [4]: inactive

SMILES: CCC/C=N/O
- Potency [1]: > 92 µM
- Potency [4]: inactive

SMILES: C=CC(=O)OCC(CC)CCCC (stereo not drawn)
- Potency [1]: > 92 µM

SMILES: Nc1cc(Cl)cc(C(=O)O)c1Cl
- Potency [1]: > 92 µM
- Potency [2]: inactive
- outcome [3]: inactive

SMILES: C=CC(=O)OCCO
- outcome [3]: inactive

SMILES: Nc1ccc(-c2ccc(N)c(Cl)c2)cc1Cl
- Potency [1]: 19 µM (active)
- Potency [2]: inactive

SMILES: [C-]1=CC=CC1.[C-]1=CC=CC1.[Cl-].[Cl-].[Ti+4]
- Potency [1]: 55.7 µM (active)

SMILES: CN(C)c1ccc(N)cc1
- Potency [2]: inactive
- activation [5]: -5.02%
- outcome [3]: inactive

SMILES: C/C=C/CC#N
- Potency [1]: > 92 µM
- outcome [3]: inactive
- Potency [4]: inactive

SMILES: O=P(OCCCl)(OCCCl)OCCCl
- Potency [1]: > 92 µM
- outcome [3]: inactive
- Potency [4]: inactive

SMILES: O=[N+]([O-])c1cccc2c([N+](=O)[O-])cccc12
- Potency [1]: > 92 µM
- activation [5]: 1.43%
- outcome [6]: inactive
- Potency [4]: inactive

SMILES: Clc1cccc(Cl)c1
- Potency [1]: > 92 µM
- outcome [3]: inactive
- Potency [4]: inactive

SMILES: CN(C)Cc1ccccc1-c1ccc2ncnc(N3CCOCC3)c2c1
- Potency [7]: > 20 µM

SMILES: Nc1c(Br)cc([N+](=O)[O-])cc1[N+](=O)[O-]
- Potency [2]: inactive
- activation [5]: -3.78%
- outcome [3]: inactive

SMILES: COc1ccc(Oc2ncc3nc(CCc4ccccc4)c(=O)n(C4CC4)c3n2)cc1
- Potency [7]: > 20 µM

SMILES: Cc1cccc(CNc2ccnc(-c3cccc(NS(C)(=O)=O)c3)n2)c1
- Potency [7]: > 20 µM

SMILES: Oc1cc(Cl)c(Cl)c(Cl)c1
- Potency [2]: inactive

SMILES: CN(C)c1ncc2nc(-c3cccc(C#N)c3)c(=O)n(C[C@H]3CCCO3)c2n1
- Potency [7]: > 20 µM

SMILES: COc1ccccc1CN1CCN(C(=O)Cc2ccccc2)CC1
- outcome [8]: inactive
- outcome [9]: inactive
- outcome [10]: inactive
- outcome [11]: inactive
- outcome [12]: inactive

SMILES: Nc1cc(Cl)ccc1O
- outcome [3]: inactive

SMILES: O=C(c1csnn1)N1CCC2(CC1)CCN(c1ccncc1)CC2
- Potency [7]: > 20 µM

SMILES: O=C(c1ccncc1)N1CCC2(CCCN(c3cccc(-c4ccccc4)c3)C2)CC1
- Potency [7]: > 20 µM

SMILES: COc1ccccc1CNc1ncncc1-c1ccccc1OC
- Potency [7]: > 20 µM

SMILES: COc1ncc2nc(-c3cc(F)cc(F)c3)c(=O)n(CCc3ccccc3)c2n1
- Potency [7]: > 20 µM
